Compounds with a hit are over-represented: about 2.2% of the library has one in this group of screens.
MEKK3 PB1 HTS: raises or lowers MEK5 binding to the human MEKK3 PB1 domain | Q99759 | bead-based flow cytometry, Alexa488-MEK5 binding to MEKK3; actives lie on both sides; 0 = blocked by unlabeled MEK5, 100 = vehicle | binding response (% of control), % at 10 µM | actives 1.4% (n = 290,000) | AID 1529;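 active means binding response more than 3 SD above or below the average of its plate-row segment, actives on both sides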;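 further: Alexa488 bead fluorescence after subtracting the streptavidin-only scavenger bead signal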
VLA-4 inh: inhibition in a human VLA-4 binding assay | P13612 | VLA-4 expressing cells, ligand binding flow cytometry | inhibition, % (about 7 µM as worked out from the volumes in the protocol) | actives 0.2% (n = 330,000); in the data active means inhibition above about 50%
Target sequence (P13612 whole entry, looked up): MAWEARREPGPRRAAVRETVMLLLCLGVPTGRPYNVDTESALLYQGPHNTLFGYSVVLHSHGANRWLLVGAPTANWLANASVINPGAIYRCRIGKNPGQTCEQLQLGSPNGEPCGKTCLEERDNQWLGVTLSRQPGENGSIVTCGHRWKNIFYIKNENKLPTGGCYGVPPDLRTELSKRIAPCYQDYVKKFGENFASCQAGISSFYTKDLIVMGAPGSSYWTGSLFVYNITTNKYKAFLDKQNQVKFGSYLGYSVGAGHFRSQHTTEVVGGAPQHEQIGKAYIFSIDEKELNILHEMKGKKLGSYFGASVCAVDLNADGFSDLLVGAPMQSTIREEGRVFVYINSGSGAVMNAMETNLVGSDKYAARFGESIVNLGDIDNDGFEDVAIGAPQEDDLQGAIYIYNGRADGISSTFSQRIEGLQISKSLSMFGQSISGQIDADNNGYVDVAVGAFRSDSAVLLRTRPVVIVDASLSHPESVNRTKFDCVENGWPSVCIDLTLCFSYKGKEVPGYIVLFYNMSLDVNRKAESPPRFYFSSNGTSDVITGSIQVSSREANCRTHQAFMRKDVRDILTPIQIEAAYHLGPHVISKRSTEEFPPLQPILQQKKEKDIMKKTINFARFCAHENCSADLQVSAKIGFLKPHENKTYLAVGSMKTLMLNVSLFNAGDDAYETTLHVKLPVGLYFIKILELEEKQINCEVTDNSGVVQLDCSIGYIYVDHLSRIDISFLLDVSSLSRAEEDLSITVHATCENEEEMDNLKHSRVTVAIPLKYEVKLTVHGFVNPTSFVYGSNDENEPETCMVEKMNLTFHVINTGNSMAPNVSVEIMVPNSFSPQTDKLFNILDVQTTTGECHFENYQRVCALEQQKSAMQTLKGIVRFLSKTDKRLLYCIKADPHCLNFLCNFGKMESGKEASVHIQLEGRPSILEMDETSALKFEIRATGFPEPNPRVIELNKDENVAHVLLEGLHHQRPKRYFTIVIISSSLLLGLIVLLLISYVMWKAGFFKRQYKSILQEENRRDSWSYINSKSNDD
MEKK2 WT-MEK5: raises or lowers MEK5 binding to wildtype human MEKK2 PB1 domain; binding response (% of control), % at 10 µM; actives 1.1% (n = 290,000); AID 1531; bead flow cytometry, Alexa488-MEK5 binding to MEKK2 WT; actives lie on both sides; in the data active means binding response below about 67% or above about 130%
MEKK2 mut-MEK5: signal of MEK5 binding to mutant human MEKK2 PB1 domain | AID 1530 | actives 0.35% (n = 290,000) | percent response, % at 10 µM | bead flow cytometry, Alexa488-MEK5 binding to MEKK2 mutant; in the data active means percent response above about 24%, passing the limit was not always enough
MEKK2wt confirm: raises or lowers MEK5 binding to wildtype human MEKK2, retest; shares compounds with MEKK3 PB1 HTS; bead flow cytometry, Alexa488-MEK5 binding to MEKK2 WT; actives lie on both sides; binding response (% of control), % at 10 µM; actives 2.4% (n = 5,900); AID 1892; in the data active means binding response below about 16% or above about 210%; inactive means in between
MEKK2mut confirm: signal of MEK5 binding to mutant human MEKK2, retest; shares compounds with MEKK3 PB1 HTS; bead flow cytometry, Alexa488-MEK5 binding to MEKK2 mutant; percent response, % at 10 µM; actives 2% (n = 5,900); in the data active means percent response mostly above about 71%, no sharp cut-off; inactive means mostly below about 38%;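 further: higher means compound restores mutant binding toward wildtype level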
MEKK3 confirm: MEKK3-MEK5 PB1 inhibition, single concentration confirmation. shares compounds with MEKK3 PB1 HTS. bead flow cytometry, Alexa488-MEK5 binding to MEKK3; active compounds read low. binding response (% of control), % at 10 µM. actives 1.8% (n = 5,900);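 active means binding response below 72% of control, or above a set upper limit, though filed actives all read lower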;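 further: 100% = DMSO only wells and 0% = binding blocked by excess unlabeled MEK5; lower values mean stronger disruption of MEK5 binding to MEKK3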
* marks the source's active call; other numbers are inactive results; / = not tested or not shown; [ ] = dose if it differs, or a comment.

SMILES	MEKK3 PB1 HTS	VLA-4 inh	MEKK2 WT-MEK5	MEKK2 mut-MEK5	MEKK2wt confirm	MEKK2mut confirm	MEKK3 confirm
O=C1[C@H]2[C@@H](/C=C/c3ccccc3)N3C(=O)CN(Cc4ccccn4)C(=O)[C@@]3(Cc3ccccc3)[C@H]2C(=O)N1c1ccccc1	103.0	-1.3	101.0	10.0	/	/	/
CC(C)(C)C(=O)Cn1nc(Cl)nc1Cl	132.0*	3.8	124.0	2.0	101.0	-6.0	98.0
Cc1nn(C)cc1/C=N/NC(=O)Cn1nnc(N)n1	99.0	25.2	111.0	3.0	/	/	/
CC1(N2CCCCC2)C(=O)c2ccccc2C1=O	138.0*	-2.3	106.0	0.0	106.0	2.0	103.0
COc1ccc(C(CC(=O)N2CCCCC2)c2c(OC)cc(OC)c3ccc(=O)oc23)cc1 (configuration not stated)	101.0	/	89.0	0.0	/	/	/
COc1cc(OC)c2c(-c3ccccc3)cc(=O)oc2c1C(CC(=O)N1CCOCC1)c1ccc(N(C)C)cc1 (configuration not stated)	102.0	-5.7	99.0	1.0	/	/	/
Cc1ccc2[nH]c3c(Cl)ncnc3c2c1	76.0	3.0	79.0	-26.0	/	/	/
CCOC(=O)C1C(=O)OC(C)(C)C1C(C)C(=O)c1ccc(C)cc1C (configuration not stated)	1.0*[inhibitor]	-2.7	-2.0*[inhibitor]	-26.0	96.0	15.0	102.0
O=C(NNS(=O)(=O)c1ccc(Br)cc1)NC1CCCCC1	83.0	21.1	87.0	-8.0	/	/	/
N#Cc1ccc(/C=N/NC(=O)c2cc(-c3cccs3)nc3ccccc23)cc1	101.0	-5.0	103.0	8.0	/	/	/
NC(=O)c1ccc(NC(=O)COC(=O)C2(c3ccccc3F)CCCC2)cc1	73.0*[inhibitor]	29.3	88.0	-2.0	100.0	1.0	103.0
CN(C)CCNC(=O)c1sc2nc(-c3ccccc3)cc(C(F)(F)F)c2c1N	109.0	-97.0	158.0*	14.0	139.0	18.0	100.0
CCOc1ccc(CN(C)C(=O)c2ccc(NC(=O)CC3SC(N4CCCC4)=NC3=O)cc2)cc1 (configuration not stated)	96.0	8.0	102.0	1.0	/	/	/
CCC(COC)NCc1cn(-c2ccc(F)cc2F)nc1-c1ccccc1C (configuration not stated)	103.0	-0.5	107.0	-7.0	/	/	/
COc1cccc(OC)c1C(=O)NC(=S)Nc1ccc2c(c1)OCCO2	141.0*	18.0	127.0	2.0	103.0	3.0	103.0
N#Cc1c(NC(=O)COC(=O)c2ccc(O)cc2O)sc2c1CCC2	/	1.8	/	/	/	/	/
CS(=O)(=O)c1ccc(CNC(=O)C2(C(F)(F)F)C/C(=C\Cc3ccccc3)CCCO2)cc1 (configuration not stated)	81.0*[inhibitor]	-4.9	85.0	-7.0	102.0	5.0	104.0
CCOC(=O)c1ccc(NC(=O)CNC(=O)C23CC4CC(CC(C4)C2)C3)cc1	109.0	3.4	107.0	4.0	/	/	/
CCOC(=O)c1c(NC(=O)COC(=O)Cc2c[nH]c3ccccc23)sc(C(=O)N(C)C)c1C	/	2.6	/	/	/	/	/
Cc1ccnc(SCc2ccc(C(=O)O)cc2)n1	103.0	40.4	102.0	-1.0	/	/	/
Cc1cccc(C)c1NC(=O)CNC(=O)c1cccnc1	98.0	-1.7	98.0	-4.0	/	/	/
Cc1cc(C(=O)Nc2ncn[nH]2)ccc1[N+](=O)[O-]	73.0*[inhibitor]	1.7	91.0	-1.0	109.0	7.0	105.0
Cc1cc(C)c2nc3sc(C(=O)N4CCOCC4)c(N)c3cc2c1	29.0*[inhibitor]	34.3	17.0*[inhibitor]	-13.0	102.0	0.0	97.0
CCSC1=NCCN1S(=O)(=O)c1ccc(Cl)cc1	109.0	10.5	100.0	-12.0	/	/	/
O=C(CCSCc1cccc(Cl)c1)NC1CCCC1	122.0	5.4	102.0	0.0	/	/	/
SMILES	MEKK3 PB1 HTS	VLA-4 inh	MEKK2 WT-MEK5	MEKK2 mut-MEK5	MEKK2wt confirm	MEKK2mut confirm	MEKK3 confirm
O=C(CSCC(=O)NC1CCCC1)Nc1ccccc1	128.0*	-7.2	106.0	1.0	97.0	-3.0	100.0
O=[N+]([O-])c1ccc2nc(-c3ccncc3)[nH]c2c1	96.0	11.6	97.0	2.0	/	/	/
CCOC(=O)c1cc(-c2ccccc2)sc1NC(=O)C(C)N1C(=O)c2ccccc2C1=O (configuration not stated)	136.0*	4.3	105.0	0.0	97.0	-3.0	106.0
COc1cccc(O)c1CN1CCC(C(=O)Nc2ccc(-c3cccc(C)c3)cc2)CC1	119.0	-0.3	227.0*	61.0*	134.0	16.0	101.0
Cc1ccc(CNC(=O)C(=O)NCCC2=CCCCC2)cc1	72.0*[inhibitor]	9.2	99.0	3.0	101.0	-6.0	103.0
COc1ccc(COc2cc(-c3cccc(OC)c3)nc3ccc(NC(=O)c4ccc(N(C)C)cc4)cc23)cc1	100.0	/	95.0	3.0	/	/	/
Cc1cccc(CC(=O)NCCn2c(C)cc3ccccc32)c1	79.0*[inhibitor]	13.4	63.0*[inhibitor]	0.0	105.0	-1.0	100.0
O=C(O)C(Cc1cc(Cl)ccc1Cl)Sc1nc2ccccc2[nH]1 (configuration not stated)	135.0*	-6.2	129.0	25.0	98.0	-13.0	96.0
CCOc1cc(C2C(C#N)=C(N)OC(C)=C2C(C)=O)c(Br)c(Br)c1OC(C)C (configuration not stated)	68.0*[inhibitor]	22.2	94.0	0.0	96.0	-4.0	100.0
Cc1cccc(NCc2cc(Cl)ccc2O)n1	82.0*[inhibitor]	15.3	107.0	4.0	101.0	3.0	101.0
O=C(CSC1=NCCS1)c1ccc(Cl)cc1	115.0	6.2	282.0*	129.0*	104.0	-6.0	102.0
Cc1ccc(N2CC(=O)N(NC(=O)c3sc4nc(C)cc(C)c4c3N)CC2=O)cc1	106.0	27.9	109.0	6.0	/	/	/
COCCCNC(=O)CN(CCc1ccccc1)S(=O)(=O)c1ccc(OC)cc1	98.0	8.8	90.0	-13.0	/	/	/
C/C(CC(=O)Nc1ccc(N(C)C)cc1)=N\NC(=O)c1ccc(C(C)(C)C)cc1	101.0	8.9	100.0	4.0	/	/	/
CN(CC(=O)Nc1ccc(Cl)cc1)CC(=O)Nc1ccc(F)c(F)c1F	131.0*	-1.3	104.0	0.0	104.0	2.0	106.0
N#Cc1cc(S(=O)(=O)c2ccccc2)c(N)[nH]c1=O	112.0	23.1	112.0	3.0	/	/	/
Cc1ccc(Cn2cc(/C=N/Nc3ccc([N+](=O)[O-])cn3)c3ccccc32)cc1	98.0	-292.6	53.0*[inhibitor]	15.0	100.0	-4.0	98.0
Cc1ccccc1-c1nn(-c2ccc(F)cc2F)cc1CNCCCN(C)C	105.0	16.0	140.0*	23.0	146.0	29.0	109.0
Cc1c(NC(=O)c2ccccc2F)c(=O)n(-c2ccccc2)n1C	23.0*[inhibitor]	2.3	41.0*[inhibitor]	-32.0	101.0	2.0	106.0

Screens as filed in PubChem BioAssay.
